Laboratory results as given in the supplement of paper PMC10849652.
About 8,800 targets were measured; listed, in parts, are those with a hit and a random draw of the rest. About 0.5% of all pairs of compound and target were hits.

Legend:
Assay in all cases: log2 fold change, soluble protein after heating vs DMSO (PISA); higher = thermal stabilisation; K562 lysate, 10 uM; active = over 0.2 and 3.5 SD of the protein, either way, in both replicates (recomputed)
ibrutinib = compound: C=CC(=O)N1CCC[C@@H](n2nc(-c3ccc(Oc4ccccc4)cc3)c3c(N)ncnc32)C1 [ibrutinib]
Summary of the method: (§1)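 A 30 min treatment with 10 μM compound was applied to crude K562 extract at 1 mg/mL protein in PBS pH 7.4 with 1 mM MgCl2. Heating for 3 min spanned 48°C-58°C, after which aliquots were pooled, adjusted to 0.5% NP-40 at 4°C and spun at 21,000xg for 90 min. TMTpro 16plex LC-MS/MS of the supernatant, with channel sums equalised, gave values recorded as log-two fold change in thermal stability against solvent controls, from duplicates.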

[1] = compound: CC(=O)c1cnc2ccc(-c3cc(Cl)c(O)c(Cl)c3)nc2c1N[C@H]1CC[C@H](CN(C)C)CC1
Summary of the method: as §1

ralimetinib = compound: CC(C)(C)Cn1c(N)nc2ccc(-c3[nH]c(C(C)(C)C)nc3-c3ccc(F)cc3)nc21 [ralimetinib]
Summary of the method: as §1

[2] = compound: CC(C)(O)CC(=O)NCCn1ccc2ncnc(Nc3ccc(Oc4cccc(C(F)(F)F)c4)c(Cl)c3)c21
Summary of the method: as §1

[3] = compound: CC(C)C1=C2N=C(C=C(N2N=C1)NCC3=CC=CC=C3)NCCCCCCN
Summary of the method: as §1

[4] = compound: CC1=C(C(CC(=O)N1)C2=CC=C(C=C2)C(F)(F)F)C(=O)NC3=C(C=C4C(=C3)C=NN4)F
Summary of the method: as §1

[5] = compound: CC1=C(C2=C(C=C1)C(=O)C3=CC=CC=C3N2CCCN)C
Summary of the method: as §1

[6] = compound: CC1=C(C=C(C=C1)NC(=O)C2=CC(=CC=C2)C(C)(C)C#N)NC3=CC4=C(C=C3)N=CN(C4=O)C
Summary of the method: as §1

[7] = compound: CC1=C(C=C(C=C1)NC(=O)C2=CC(=CC=C2)N(C)C)NC(=O)C3=CC=C(C=C3)O
Summary of the method: as §1

[8] = compound: CC1=CC=C(C=C1)SC2=C3C=C(SC3=CN=C2)C(=O)N
Summary of the method: as §1

vemurafenib = compound: CCCS(=O)(=O)Nc1ccc(F)c(C(=O)c2c[nH]c3ncc(-c4ccc(Cl)cc4)cc23)c1F [vemurafenib]
Summary of the method: as §1

[9] = compound: CCCS(=O)(=O)Nc1ccc(F)c(C(=O)c2c[nH]c3ncc(Cl)cc23)c1F
Summary of the method: as §1

barasertib = compound: CCN(CCCOc1ccc2c(Nc3cc(CC(=O)Nc4cccc(F)c4)[nH]n3)ncnc2c1)CCOP(=O)(O)O [barasertib]
Summary of the method: as §1

[10] = compound: CC[C@@H]1C(=O)N(C)c2cnc(Nc3ccc(C(=O)NC4CCN(C)CC4)cc3OC)nc2N1C1CCCC1
Summary of the method: as §1

volasertib = compound: CC[C@@H]1C(=O)N(C)c2cnc(Nc3ccc(C(=O)N[C@H]4CC[C@H](N5CCN(CC6CC6)CC5)CC4)cc3OC)nc2N1C(C)C [volasertib]
Summary of the method: as §1

[11] = compound: CCn1c(C(=O)N(C2CC2)C2CC2)cc2c3c(ncn3C)c(Nc3cc(C)n(C)n3)nc21
Summary of the method: as §1

[12] = compound: CCn1cc(-c2ccnc3[nH]c(-c4cccc(CN(C)C)c4)cc23)c(-c2ccc(NC(=O)N(C)C)cc2)n1
Summary of the method: as §1

[13] = compound: CN1CCC(CNc2ccc3ncc(-c4cccc(OC(F)(F)F)c4)n3n2)CC1
Summary of the method: as §1

saracatinib = compound: CN1CCN(CCOc2cc(OC3CCOCC3)c3c(Nc4c(Cl)ccc5c4OCO5)ncnc3c2)CC1 [saracatinib]
Summary of the method: as §1

sotrastaurin = compound: CN1CCN(c2nc(C3=C(c4c[nH]c5ccccc45)C(=O)NC3=O)c3ccccc3n2)CC1 [sotrastaurin]
Summary of the method: as §1

Measured: log2 fold change

UBA1 (UniProt P22314)
Chain of UniProt P22314 (P22314 whole entry, looked up): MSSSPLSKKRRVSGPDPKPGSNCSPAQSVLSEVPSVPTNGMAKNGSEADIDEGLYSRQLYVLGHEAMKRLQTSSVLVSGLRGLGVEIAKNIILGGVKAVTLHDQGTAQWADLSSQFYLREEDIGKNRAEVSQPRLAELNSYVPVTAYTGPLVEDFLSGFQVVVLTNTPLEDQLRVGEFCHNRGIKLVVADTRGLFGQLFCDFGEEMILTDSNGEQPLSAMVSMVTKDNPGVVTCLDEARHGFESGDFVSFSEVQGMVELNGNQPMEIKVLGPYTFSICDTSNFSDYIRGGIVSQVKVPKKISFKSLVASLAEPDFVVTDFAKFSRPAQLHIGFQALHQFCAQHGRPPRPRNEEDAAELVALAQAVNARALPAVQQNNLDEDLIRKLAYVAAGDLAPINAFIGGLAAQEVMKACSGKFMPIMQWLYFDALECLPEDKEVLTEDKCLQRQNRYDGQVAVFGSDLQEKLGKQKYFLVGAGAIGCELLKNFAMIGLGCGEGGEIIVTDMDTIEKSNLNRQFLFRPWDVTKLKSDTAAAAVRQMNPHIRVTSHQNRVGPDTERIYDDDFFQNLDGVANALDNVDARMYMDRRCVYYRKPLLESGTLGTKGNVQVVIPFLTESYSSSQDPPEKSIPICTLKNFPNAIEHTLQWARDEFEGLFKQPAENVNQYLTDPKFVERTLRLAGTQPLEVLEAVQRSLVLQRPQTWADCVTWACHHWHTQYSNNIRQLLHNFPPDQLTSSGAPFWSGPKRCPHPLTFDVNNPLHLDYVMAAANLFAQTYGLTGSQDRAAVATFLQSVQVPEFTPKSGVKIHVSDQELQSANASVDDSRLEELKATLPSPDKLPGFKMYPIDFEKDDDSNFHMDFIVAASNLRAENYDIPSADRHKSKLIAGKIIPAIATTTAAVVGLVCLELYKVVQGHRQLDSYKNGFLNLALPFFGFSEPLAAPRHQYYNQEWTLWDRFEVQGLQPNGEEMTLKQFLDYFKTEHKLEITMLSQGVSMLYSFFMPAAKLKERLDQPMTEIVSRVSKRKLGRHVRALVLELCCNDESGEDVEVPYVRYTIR
inactive: ibrutinib -0.002 | [1] 0.003 | ralimetinib 0.053 | [2] 0 | [3] 0.027 | [4] -0.018 | [5] 0.006 | [6] 0 | [7] 0.015 | [8] 0.02 | vemurafenib 0.018 | [9] 0.005 | barasertib 0.023 | [10] -0.063 | volasertib -0.036 | [11] -0.006 | [12] -0.027 | [13] 0.004 | saracatinib -0.02 | sotrastaurin 0.008

TNPO3 (UniProt Q9Y5L0)
Chain of UniProt Q9Y5L0 (Q9Y5L0 whole entry, looked up): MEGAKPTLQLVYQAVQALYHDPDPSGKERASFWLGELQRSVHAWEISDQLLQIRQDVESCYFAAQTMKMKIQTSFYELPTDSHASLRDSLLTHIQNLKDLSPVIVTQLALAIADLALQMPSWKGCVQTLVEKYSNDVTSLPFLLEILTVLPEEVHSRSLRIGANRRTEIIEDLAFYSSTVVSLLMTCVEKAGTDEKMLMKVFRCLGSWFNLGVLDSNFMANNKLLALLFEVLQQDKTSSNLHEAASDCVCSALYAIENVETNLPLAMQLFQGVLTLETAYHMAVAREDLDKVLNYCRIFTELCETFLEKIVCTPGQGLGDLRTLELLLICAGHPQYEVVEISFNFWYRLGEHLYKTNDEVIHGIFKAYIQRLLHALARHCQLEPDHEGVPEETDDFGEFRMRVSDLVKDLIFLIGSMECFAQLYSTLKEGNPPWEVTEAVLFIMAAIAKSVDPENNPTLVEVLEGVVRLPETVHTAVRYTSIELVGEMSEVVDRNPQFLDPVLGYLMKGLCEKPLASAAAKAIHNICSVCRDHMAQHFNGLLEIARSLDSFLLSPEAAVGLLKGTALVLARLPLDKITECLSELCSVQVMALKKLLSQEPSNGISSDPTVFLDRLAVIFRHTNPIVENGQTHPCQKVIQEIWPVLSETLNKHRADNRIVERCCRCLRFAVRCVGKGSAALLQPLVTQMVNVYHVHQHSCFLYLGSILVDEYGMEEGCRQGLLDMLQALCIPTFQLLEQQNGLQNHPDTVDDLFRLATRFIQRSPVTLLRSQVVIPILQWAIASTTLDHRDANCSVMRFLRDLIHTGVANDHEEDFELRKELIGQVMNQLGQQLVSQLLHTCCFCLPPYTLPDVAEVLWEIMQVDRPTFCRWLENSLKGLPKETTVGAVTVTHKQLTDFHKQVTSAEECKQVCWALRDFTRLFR
inactive: ibrutinib -0.008 | [1] 0.015 | ralimetinib 0.003 | [2] -0.023 | [3] -0.033 | [4] -0.006 | [5] 0 | [6] -0.015 | [7] 0.003 | [8] 0.008 | vemurafenib 0.024 | [9] 0.003 | barasertib 0.019 | [10] 0.009 | volasertib -0.008 | [11] 0.008 | [12] 0.005 | [13] 0.023 | saracatinib -0.001 | sotrastaurin -0.004

UBAP2 (UniProt Q5T6F2)
Chain of UniProt Q5T6F2 (Q5T6F2 whole entry, looked up): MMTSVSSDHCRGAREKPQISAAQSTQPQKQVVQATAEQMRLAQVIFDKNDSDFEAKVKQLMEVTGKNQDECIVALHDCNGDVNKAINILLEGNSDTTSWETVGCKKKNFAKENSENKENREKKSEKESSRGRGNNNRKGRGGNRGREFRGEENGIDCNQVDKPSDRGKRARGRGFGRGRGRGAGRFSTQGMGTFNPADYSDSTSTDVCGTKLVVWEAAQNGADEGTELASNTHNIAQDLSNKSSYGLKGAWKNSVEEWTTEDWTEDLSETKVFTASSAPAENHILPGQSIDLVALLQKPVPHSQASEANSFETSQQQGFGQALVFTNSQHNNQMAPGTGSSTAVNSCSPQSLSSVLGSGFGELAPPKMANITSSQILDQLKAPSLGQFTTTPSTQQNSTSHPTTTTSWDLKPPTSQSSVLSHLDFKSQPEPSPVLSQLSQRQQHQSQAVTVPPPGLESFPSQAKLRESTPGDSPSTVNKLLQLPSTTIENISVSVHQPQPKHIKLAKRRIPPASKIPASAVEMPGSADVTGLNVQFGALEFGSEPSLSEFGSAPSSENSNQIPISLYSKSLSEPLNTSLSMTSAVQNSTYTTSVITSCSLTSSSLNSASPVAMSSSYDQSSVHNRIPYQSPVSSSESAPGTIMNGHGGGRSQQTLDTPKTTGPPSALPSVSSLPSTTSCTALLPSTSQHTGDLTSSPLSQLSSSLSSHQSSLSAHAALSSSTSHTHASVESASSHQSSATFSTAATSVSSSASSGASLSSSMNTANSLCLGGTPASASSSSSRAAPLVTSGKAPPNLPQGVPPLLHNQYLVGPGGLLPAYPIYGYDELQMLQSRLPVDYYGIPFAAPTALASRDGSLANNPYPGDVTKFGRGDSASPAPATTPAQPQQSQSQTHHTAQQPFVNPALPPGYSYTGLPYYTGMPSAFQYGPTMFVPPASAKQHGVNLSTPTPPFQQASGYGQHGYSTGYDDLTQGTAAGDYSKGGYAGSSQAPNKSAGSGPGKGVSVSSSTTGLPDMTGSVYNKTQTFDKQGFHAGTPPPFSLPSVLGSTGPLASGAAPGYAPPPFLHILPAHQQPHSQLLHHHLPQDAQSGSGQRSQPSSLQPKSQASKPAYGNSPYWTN
inactive: ibrutinib 0.014 | [1] 0.009 | ralimetinib -0.044 | [2] -0.067 | [3] 0.008 | [4] 0.03 | [5] 0.006 | [7] -0.026 | [8] -0.019 | vemurafenib 0.009 | [9] 0.016 | barasertib -0.007 | [10] 0.071 | volasertib -0.002 | [11] 0.004 | [12] -0.172 | [13] 0.106 | saracatinib 0.028 | sotrastaurin 0.02
active: [6] -0.474

TSPAN13 (UniProt O95857)
Chain of UniProt O95857 (O95857 whole entry, looked up): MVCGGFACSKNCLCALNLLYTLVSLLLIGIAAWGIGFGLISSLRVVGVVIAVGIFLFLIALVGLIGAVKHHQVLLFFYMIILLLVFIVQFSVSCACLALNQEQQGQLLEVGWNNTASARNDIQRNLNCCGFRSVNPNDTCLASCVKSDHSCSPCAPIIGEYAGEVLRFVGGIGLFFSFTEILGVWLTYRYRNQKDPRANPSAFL
inactive: ibrutinib 0.018 | [1] -0.001 | ralimetinib -0.048 | [2] -0.044 | [3] -0.083 | [4] 0.102 | [5] 0.036 | [6] 0.088 | [7] 0 | [8] -0.043 | vemurafenib -0.032 | [9] -0.03 | barasertib -0.033 | [10] 0.177 | volasertib 0.032 | [11] 0.046 | [12] 0.114 | [13] 0.059 | saracatinib 0.134 | sotrastaurin -0.154

TRIM23 (UniProt P36406)
Chain of UniProt P36406 (P36406 whole entry, looked up): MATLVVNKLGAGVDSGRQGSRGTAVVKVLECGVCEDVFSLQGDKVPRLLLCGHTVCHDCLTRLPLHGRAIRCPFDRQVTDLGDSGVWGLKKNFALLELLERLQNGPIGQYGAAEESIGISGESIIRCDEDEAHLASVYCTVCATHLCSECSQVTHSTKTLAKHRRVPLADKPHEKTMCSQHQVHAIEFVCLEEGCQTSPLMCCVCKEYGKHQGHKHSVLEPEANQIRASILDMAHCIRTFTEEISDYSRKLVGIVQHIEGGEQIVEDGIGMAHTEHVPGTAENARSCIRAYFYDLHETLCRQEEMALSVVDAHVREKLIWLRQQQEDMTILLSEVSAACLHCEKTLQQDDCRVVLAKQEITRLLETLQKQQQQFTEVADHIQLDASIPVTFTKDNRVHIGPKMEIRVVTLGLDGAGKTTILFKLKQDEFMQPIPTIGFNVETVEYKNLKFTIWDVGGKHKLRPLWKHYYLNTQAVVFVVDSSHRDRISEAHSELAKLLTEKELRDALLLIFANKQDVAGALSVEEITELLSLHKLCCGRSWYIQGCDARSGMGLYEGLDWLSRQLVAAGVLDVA
inactive: ibrutinib -0.031 | [1] 0.061 | ralimetinib -0.102 | [2] -0.085 | [3] -0.056 | [4] 0.026 | [5] -0.065 | [6] 0.099 | [7] -0.22 | [8] -0.022 | vemurafenib 0.077 | [9] -0.038 | barasertib 0.119 | [10] 0.115 | volasertib -0.03 | [11] 0.316 | [12] -0.28 | [13] 0.073 | saracatinib 0.096 | sotrastaurin 0.01

TBC1D8B (UniProt Q0IIM8)
inactive: ibrutinib 0.044 | [1] -0.039 | ralimetinib -0.049 | [2] -0.017 | [3] 0.031 | [4] -0.072 | [5] 0.006 | [6] 0.016 | [7] -0.056 | [8] -0.051 | vemurafenib -0.007 | [9] -0.025 | barasertib 0.108 | [10] 0.096 | volasertib 0.072 | [11] -0.024 | [13] 0.192 | saracatinib -0.047 | sotrastaurin -0.042
active: [12] -0.308

UBXN10 (UniProt Q96LJ8)
Chain of UniProt Q96LJ8 (Q96LJ8 whole entry, looked up): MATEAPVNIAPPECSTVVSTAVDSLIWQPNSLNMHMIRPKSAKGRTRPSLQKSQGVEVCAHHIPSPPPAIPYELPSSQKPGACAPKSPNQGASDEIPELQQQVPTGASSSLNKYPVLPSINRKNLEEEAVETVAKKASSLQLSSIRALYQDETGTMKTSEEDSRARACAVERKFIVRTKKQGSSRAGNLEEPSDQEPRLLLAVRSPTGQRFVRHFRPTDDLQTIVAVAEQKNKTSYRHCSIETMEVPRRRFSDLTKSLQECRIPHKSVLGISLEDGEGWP
inactive: ibrutinib 0.016 | [1] 0.044 | ralimetinib 0.002 | [2] -0.012 | [3] 0.014 | [5] 0.012 | [6] -0.001 | [7] 0.069 | [8] -0.015 | vemurafenib 0.008 | [9] -0.089 | barasertib -0.133 | [10] 0.095 | volasertib 0.074 | [11] 0.01 | [12] -0.082 | [13] 0.021 | saracatinib -0.016 | sotrastaurin -0.012

TMEM161B (UniProt Q8NDZ6)
Chain of UniProt Q8NDZ6 (Q8NDZ6 whole entry, looked up): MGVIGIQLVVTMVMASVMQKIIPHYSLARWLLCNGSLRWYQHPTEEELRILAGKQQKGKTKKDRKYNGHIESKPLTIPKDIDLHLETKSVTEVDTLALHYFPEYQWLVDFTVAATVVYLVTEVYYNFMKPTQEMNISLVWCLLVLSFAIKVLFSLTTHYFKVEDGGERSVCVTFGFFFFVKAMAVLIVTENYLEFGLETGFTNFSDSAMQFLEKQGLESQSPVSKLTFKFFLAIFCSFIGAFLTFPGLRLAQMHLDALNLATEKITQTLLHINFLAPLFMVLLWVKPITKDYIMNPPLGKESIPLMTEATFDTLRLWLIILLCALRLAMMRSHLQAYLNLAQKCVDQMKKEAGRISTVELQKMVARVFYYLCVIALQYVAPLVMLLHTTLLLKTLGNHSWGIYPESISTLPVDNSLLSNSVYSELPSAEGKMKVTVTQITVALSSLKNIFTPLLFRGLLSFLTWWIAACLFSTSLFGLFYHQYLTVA
inactive: ibrutinib -0.026 | [1] 0.197 | ralimetinib 0 | [2] -0.224 | [3] -0.113 | [4] -0.005 | [6] 0.027 | [7] 0.108 | [8] -0.012 | vemurafenib -0.112 | [9] -0.076 | barasertib 0.076 | [10] -0.073 | volasertib -0.055 | [11] -0.028 | [12] 0.055 | [13] -0.104 | sotrastaurin 0.009
